# Measurements from article PMC5540273 (PLoS ONE, 2017).
# Key:
# [1] = tested on: PRKD1
# [2] = tested on: PRKD2
# [3] = tested on: PKN1
# [4] = tested on: PRKCQ
# [5] = tested on: PRKCI
# [6] = tested on: PRKCE
# [7] = tested on: PRKCH
# [8] = tested on: PLK1
# [9] = tested on: PLK2
# [10] = tested on: PLK3
# 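Further: kd values determined as follow-up on hits from a single-replicate KINOMEscan panel screen.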
smiles,measurement,setting,value
Cc1cccc(-c2nc(Nc3ccc4[nH]nnc4c3)c3ccccc3n2)n1 [GW867587],Kd,[1],61 nM
same,Kd,[2],83 nM
COc1cc2ncnc(Nc3ccc(OCc4ccccc4Br)c(Cl)c3)c2cc1OC.Cl [GI261590],Kd,[3],> 10000 nM
same,Kd,[4],> 10000 nM
O=C(c1ccc(-c2cc(-c3c[nH]nc3-c3ccccn3)ccn2)cc1)N1CCCC1 [GW792479],Kd,[5],> 10000 nM
Cl.Cl.c1ccc(-c2cc3ccncc3cc2OC2CCNCC2)cc1 [GSK1122999],Kd,[6],640 nM
same,Kd,[7],390 nM
Fc1cccc(COc2ccc(Nc3ncnc4sc(-c5ccc[nH]5)cc34)cc2Cl)c1 [GW707818],Kd,[7],> 10000 nM
NC(=O)c1sc(-n2cnc3ccccc32)cc1OCc1ccccc1F [GSK1024306],Kd,[8],9.6 nM
same,Kd,[9],25 nM
same,Kd,[10],52 nM
